Assay results published in PubChem BioAssay (NCI).
The panel holds about 83,000 compounds, 20% with a hit somewhere; the sample as a whole holds those more often.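 Interpretation: 100, growth as untreated; towards 0, rising growth inhibition; 0, no net growth; 0 to -100, cell death. Compounds scoring below 10 were considered active.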 Unmarked numbers belong to inactive results. Activity calls are given as the source filed them.

How the values were obtained:
Assay in all cases: NCI-60 one-dose screen, 48 h (100 = growth as untreated, 0 = no growth, -100 = all killed)
Details in all cases: 10 µM unless noted
HCT-15 colon = tested on: HCT-15 colon
HT29 colon = tested on: HT29 colon
SNB-75 CNS = tested on: SNB-75 CNS
SNB-19 CNS = tested on: SNB-19 CNS
U251 CNS = tested on: U251 CNS
PC-3 prostate = tested on: PC-3 prostate
SK-MEL-5 melanoma = tested on: SK-MEL-5 melanoma
UACC-62 melanoma = tested on: UACC-62 melanoma
LOX IMVI melanoma = tested on: LOX IMVI melanoma
SK-MEL-28 melanoma = tested on: SK-MEL-28 melanoma
SK-MEL-2 melanoma = tested on: SK-MEL-2 melanoma
EKVX NSCLC = tested on: EKVX NSCLC
SN12C renal = tested on: SN12C renal
UO-31 renal = tested on: UO-31 renal
TK-10 renal = tested on: TK-10 renal
ACHN renal = tested on: ACHN renal
CAKI-1 renal = tested on: CAKI-1 renal
A498 renal = tested on: A498 renal
CCRF-CEM leukemia = tested on: CCRF-CEM leukemia
MOLT-4 leukemia = tested on: MOLT-4 leukemia

SMILES	growth (HCT-15 colon)	growth (HT29 colon)	growth (SNB-75 CNS)	growth (SNB-19 CNS) [%]	growth (U251 CNS)	growth (PC-3 prostate)	growth (SK-MEL-5 melanoma)	growth (UACC-62 melanoma)	growth (LOX IMVI melanoma)	growth (SK-MEL-28 melanoma)	growth (SK-MEL-2 melanoma) [%]	growth (EKVX NSCLC) [%]	growth (SN12C renal)	growth (UO-31 renal)	growth (TK-10 renal)	growth (ACHN renal)	growth (CAKI-1 renal)	growth (A498 renal)	growth (CCRF-CEM leukemia)	growth (MOLT-4 leukemia)
COc1cccc(/C=C2\COc3ccc(O)c(O)c3C2=O)c1	1.4% (active)	8.58% (active)	11.5%	35.4	3% (active)	-10.5% (active)	40.4%	-6.3% (active)	-82.3% (active)	32.1%	57.1	60.2	-54.3% (active)	-93.3% (active)	21.5%	-79.2% (active)	0.272% (active)	111%	3.04% (active)	2.08% (active)
Cc1[nH]c(C(=O)Nc2ccccc2OC2CCNCC2)c(Cl)c1Cl	20.2%	-7.94% (active)	-28.9% (active)	33.4	-4.3% (active)	43.1%	-40.6% (active)	-79.9% (active)	-88.3% (active)	18.9%	24.2	43	-53.2% (active)	-75.8% (active)	-3.07% (active)	-19.2% (active)	1.32% (active)	67.6%	1.15% (active)	4.46% (active)
COc1ccc(NC2=C(I)C(=O)c3ncccc3C2=O)cc1	-40.2% (active)	11.5%	-93.1% (active)	19.3	-47.7% (active)	12.3%	-94.6% (active)	-71.2% (active)	-58.6% (active)	20.5%	29.1	64.8	-96.4% (active)	-92.6% (active)	51.1%	-12.7% (active)	24.1%	65.3%	11%	-31.7% (active)
Cc1ccc2c(n1)C(=O)C(Br)=C(CC(C)C)C2=O	104%	108%	97.3%	101	97.8%	97.5%	98.1%	93.9%	98.1%	105%	110	104	98.8%	87.2%	115%	68.6%	92.7%	106%	24.2%	19.5%
N#Cc1c(-c2ccccc2)cc(-c2ccccc2)n(CCCC(=O)Nc2ccccc2N)c1=O	28.1%	49.5%	-9.01% (active)	62.2	56.7%	67.4%	48.4%	34.2%	48%	65.9%	46.4	79.1	70.5%	49.1%	104%	63.8%	38.2%	-5.55% (active)	56.3%	47.4%
NC(N)=NCCCCCNc1noc(Cc2c[nH]c3cc(Br)ccc23)n1	102%	73.7%	37.6%	37.5	21.6%	31.8%	68.1%	56.1%	70.5%	86.9%	87.7	69.6	44.7%	80.2%	75.4%	92.6%	82.4%	94%	97.8%	60.2%
CCOCCNC1=C(Cl)C(=O)c2ccccc2C1=O	95%	107%	57.9%	111	100%	92.6%	67.2%	101%	70.6%	117%	92.3	106	100%	105%	125%	110%	115%	94.4%	102%	89.2%
O=C(/C=C/c1ccco1)Nc1ncc(Cc2cccc(C(F)(F)F)c2)s1	10.9%	3.46% (active)	-1.69% (active)	34.3	5.08% (active)	17%	12.5%	5.19% (active)	5.43% (active)	46.4%	23.4	25	20.9%	11.8%	33.6%	11.7%	20.5%	-6.36% (active)	14.5%	14%
CN(C)S(=O)(=O)c1cccc(C(=O)Nc2nc(-c3ccc(F)c(F)c3)cs2)c1	61.3%	74.3%	75.5%	92	55.1%	39.1%	2.37% (active)	45.9%	71.9%	102%	32.2	48.7	62.9%	38.7%	81.2%	63.4%	97.1%	46.3%	39.6%	28.2%
CCN(CC)c1ccc(\C=N/N=C(N)/C(N)=N\N=C/c2ccc(N(CC)CC)cc2)cc1	92.4%	99.2%	93%	113	97.9%	97.1%	97.1%	104%	101%	105%	97.7	104	105%	82.9%	113%	96.4%	88.9%	102%	89%	95.8%
N=C(N)c1ccc(-c2ccc(-c3ccc(Cl)c(Cl)c3)s2)nc1	-71.9% (active)	5.19% (active)	84.8%	11.7	-55.7% (active)	-16.9% (active)	91.3%	81%	-88.6% (active)	107%	102	62.8	36.6%	32.7%	112%	-62.8% (active)	-60.1% (active)	90.7%	-1.55% (active)	-26.3% (active)
COc1ccc2cc1Oc1ccc(cc1)C[C@H]1c3c(cc4c(c3Oc3cc5c(cc3OC)CCN(C)[C@@H]5C2)OCO4)CCN1C	27%	4.38% (active)	71.4%	75.9	26.8%	43.9%	-97% (active)	34.4%	-41.7% (active)	-54.9% (active)	69.9	75.1	60.3%	60.6%	44.8%	63%	70.8%	32.2%	21%	31.5%
Fc1cc2c(cc1Cl)N(c1ncnc3ccc(-c4ccc5n[nH]nc5c4)cc13)CC2	95.7%	95%	22.1%	80	86.9%	71.1%	91.2%	78.7%	86%	86.9%	89	52.8	64.9%	44.3%	46%	50.1%	49.3%	-2.78% (active)	92.9%	90.5%
COc1cc(/C=C2/C=C(c3ccccc3)N(CCc3ccc(S(N)(=O)=O)cc3)C2=O)cc(OC)c1OC	100%	94.7%	71.9%	101	87%	44.2%	90.7%	89.6%	101%	119%	104	105	105%	87.8%	96.2%	103%	99.1%	86.6%	91%	83.1%
Cn1c(=O)c2nc(/C=C/c3ccccc3)c(=O)[nH]c2n(C)c1=S	102%	109%	105%	105	108%	102%	102%	92.4%	101%	111%	109	101	104%	86.9%	115%	105%	92.1%	97.8%	101%	103%
